# Compounds with a hit are over-represented: about 2.8% of the library has one in this group of screens.
# rCAG binder: molecules binding r(CAG) RNA repeats; AID 651821; 370,000 compounds, 1.3% hits; inhibition, % at 3 µM; r(CAG) RNA repeat, TO-PRO-1 dye displacement fluorescence;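 active = inhibition above the plate cutoff, the mean of all test compounds on that plate plus 3 SD, cut at about 35% in these data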;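 also: higher means more dye released from RNA so lower well fluorescence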
# MsrA inhibitor: inhibits bovine methionine sulfoxide reductase A; purified bovine MsrA, absorbance read-out; inhibition, % at 15.5 µM; 360,000 compounds, 0.75% hits; AID 651718
# bovine MsrA act: bovine methionine sulfoxide reductase A activation; purified bovine MsrA, absorbance read-out; activation, % at 10.6 µM; 360,000 compounds, 0.3% hits; AID 602163; in the data active = activation above about 7.5%
# HGIII-sPLA2 inh: Blocks human group III sPLA2 activity | QFRET BODIPY PC-A2 liposome hydrolysis, fluorescence | inhibition, % at 12.2 µM | 370,000 compounds, 0.56% hits;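 active = inhibition above mean plus 3 SD of compounds lying within the high and low control bounds, cut at about 19% in these data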
# Target sequence (Q9NZ20 whole entry, looked up): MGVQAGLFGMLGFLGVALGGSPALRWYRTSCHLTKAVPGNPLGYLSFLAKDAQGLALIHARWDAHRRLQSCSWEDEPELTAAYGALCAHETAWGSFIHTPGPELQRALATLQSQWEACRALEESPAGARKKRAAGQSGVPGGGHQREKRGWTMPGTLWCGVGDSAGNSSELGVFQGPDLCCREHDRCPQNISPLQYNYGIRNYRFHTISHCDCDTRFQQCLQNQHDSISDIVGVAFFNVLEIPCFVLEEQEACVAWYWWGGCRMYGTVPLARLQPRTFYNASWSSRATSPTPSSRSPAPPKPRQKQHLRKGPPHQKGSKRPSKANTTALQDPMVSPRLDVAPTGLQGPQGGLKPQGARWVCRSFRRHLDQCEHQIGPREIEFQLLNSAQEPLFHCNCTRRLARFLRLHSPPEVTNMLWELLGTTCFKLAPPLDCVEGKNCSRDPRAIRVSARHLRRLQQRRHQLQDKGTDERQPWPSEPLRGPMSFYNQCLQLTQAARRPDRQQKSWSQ
# MsrA conf: bovine MsrA inhibition, confirmed; shares compounds with MsrA inhibitor; purified bovine MsrA, absorbance read-out; inhibition, % at 15.5 µM; 2,300 compounds, 41% hits; AID 651822;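 also: coupled to thioredoxin reductase with NADPH and selenocystamine and DMSO as substrate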
# A number is an active result; 0 = inactive; - = not tested or not shown. Rule as the data show it, unless noted: active = inhibition above about 4.5%; inactive = the rest.
SMILES,rCAG binder,MsrA inhibitor,bovine MsrA act,HGIII-sPLA2 inh,MsrA conf
Nc1n[nH]c(N)c1N=Nc1ccccc1,0,5.0,0,0,0
CCOC(=O)CN1C(=O)S/C(=C/c2ccc3c(c2)n(C)c(=O)n3C)C1=O,0,0,0,0,-
CCOc1ccc(N2CC(C(=O)NCCN3C(=O)S/C(=C/c4cccnc4)C3=O)CC2=O)cc1 (configuration not stated),0,5.0,0,0,0
O=C(O)c1ccc(N2C(=O)/C(=C\c3ccccc3)N=C2c2ccccc2)cc1,0,0,0,0,-
O=C(O)c1cccc(Nc2nc(-c3ccc([N+](=O)[O-])cc3)nc3ccccc23)c1,0,0,0,0,-
COC(=O)C(C(C)=O)C1=C/C(=N\S(=O)(=O)c2ccc(C)cc2)c2ccccc2C1=O (configuration not stated),-,-,0,-,-
CCOC(=O)CSC1=NC(=O)/C(=C\c2ccc(OC(C)=O)cc2)S1,0,5.4,0,0,0
Cc1ccccc1-c1cnc2c(c1)C(=O)N([C@H](C)CO)C[C@@H](C)[C@H](CN(C)C(=O)c1ccncc1)O2,0,0,0,0,-
COc1ccc(S(=O)(=O)NC2CC(=O)N(c3ccc(C)c(C)c3)C2)cc1 (configuration not stated),0,0,0,0,-
CC(C)NC(=S)N/N=C/c1ccc(N2CCOCC2)cc1,0,7.0,0,0,5.4
CCOC(=O)CSC1=C(C#N)C(=O)NC(c2ccc(OC)c(OC)c2)S1 (configuration not stated),0,0,0,0,-
Cc1cccc(NC(=O)Cn2cnc3c(cnn3-c3ccc(F)cc3)c2=O)c1C,0,0,0,0,-
CCC(C)NC(=O)CSc1nc(-c2cccs2)cc(C(F)(F)F)n1 (configuration not stated),0,6.2,0,0,0
Cc1ccc(/C=C/C(=O)Nc2cccc(S(=O)(=O)N3CCOCC3)c2)o1,0,5.0,0,0,4.9
Cc1c(OCc2ccc(C(=O)O)o2)ccc2c3c(c(=O)oc12)CCC3,0,4.8,0,0,0
CC(C)C[C@H]1CN([C@@H](Cc2ccccc2)CN2CCC[C@@H]2CN2C(=O)C(=O)NC[C@@H]2Cc2ccc(O)cc2)C(=O)C(=O)N1CC1CCCCC1,0,4.8,0,0,0
Cc1ccc(C(=O)N/N=C\c2cccn2C)cn1,0,7.8,0,0,4.7
O=C(NCCn1ccc2ccccc21)C1CCCCC1,0,0,0,0,-
Cc1ccc(C)c(/C(O)=C2\C(=O)C(=O)N(CCCN3CCOCC3)C2c2cccnc2)c1 (configuration not stated),0,16,0,0,0
Cc1ccc(N(C)S(=O)(=O)c2cccc(C(=O)Oc3ccc4c(C)cc(=O)oc4c3)c2)cc1,0,4.8,0,0,0
NC(=O)c1cc(S(=O)(=O)N2CCN(c3ccc([N+](=O)[O-])cc3)CC2)cs1,0,7.8,0,0,4.8
Cc1ccc(S(=O)(=O)N2CCCCC2)cc1NC(=O)COC(=O)Cc1ccc(Cl)cc1,0,0,0,0,-
c1ccc(N=Nc2cn[nH]c2-c2ccco2)cc1,0,6.9,0,0,0
Cn1nnc(NCc2cc(Br)ccc2OCc2ccccc2F)n1,0,0,0,0,-
C=CCNC(=S)Nc1sc2c(c1C(=O)OCC)CCN(C(=O)OCC)C2,0,0,0,0,-
SMILES,rCAG binder,MsrA inhibitor,bovine MsrA act,HGIII-sPLA2 inh,MsrA conf
O=C(NCCc1csc(-c2ccccc2)n1)c1c(F)cccc1F,0,0,0,0,-
Cc1sc2nc(SCC(=O)OC(C)C)n(C)c(=O)c2c1C,0,0,0,0,-
O=C(NCc1cccnc1)c1ccc(=O)oc1,0,8.3,0,0,8.4
Cn1c(/C=N/Nc2nc3ccccc3[nH]2)nc2ccccc21,0,4.9,0,49,5.0
COc1cc(/C=C(\C#N)C(=O)Nc2cccc(C(=O)O)c2)ccc1OCc1ccc(C)cc1,0,0,0,0,-
O=C1CCC(=O)N1c1nc2nc(-c3ccccc3)cc(-c3ccccc3)n2n1,0,4.7,0,0,0
CCSc1nnc(-c2ccc(S(=O)(=O)N3CCOCC3)cc2)n1CC1CCCO1 (configuration not stated),0,0,0,0,-
NC(=O)CN1C(=O)C(O)(CC(=O)/C=C\c2ccc3c(c2)OCO3)c2ccccc21 (configuration not stated),0,4.8,0,0,0
CCOc1ccc(S(=O)(=O)N(C)CC(=O)NCc2ccco2)cc1,0,0,0,0,-
Cc1cc2ncn(C(=O)N3CCCC3)c2cc1C,0,0,0,0,-
CC(=O)Nc1ccc(N=C(C2=C(O)c3ccccc3C2=O)c2ccccc2)cc1,0,4.7,0,0,0
CCCn1cnc2scc(-c3ccc(C)c(C)c3)c2c1=O,0,8.6,0,0,6.5
CC(=O)Nc1cccc(C(=O)N/N=C/c2c[nH]c3ccccc23)c1,0,5.8,0,0,0
COc1ccccc1C(=O)N/C(=C/c1ccc2c(c1)OCO2)C(=O)Nc1ccc(C(=O)O)cc1,0,0,0,0,-
Cc1ccc(S(=O)(=O)Nc2nc3ccccc3nc2NCc2ccco2)cc1,0,0,0,0,-
O=C(NCc1ccc(Cl)cc1)c1cc(-c2ccco2)on1,0,0,0,0,-
O=C(CCN1C(=O)c2ccccc2C1=O)Nc1ccc(-c2nc3ccccc3s2)cc1,0,0,0,0,-
COc1ccc(NC(=O)CNS(=O)(=O)c2ccccc2)cc1Cl,0,0,0,0,-
O=C(COC(=O)Cc1cccc(C(F)(F)F)c1)Nc1cccc2ccccc12,0,0,0,0,-
COc1cccc2cc(-c3cc(=O)oc4cc(C)c(OCC(C)=O)cc34)oc12,0,0,0,0,-
Cc1cc(C(=O)N/N=C/c2ccc(O)c([N+](=O)[O-])c2)n[nH]1,0,6.8,0,0,6.0
CCCC(C)NC(=O)c1cc(C(=O)OC)cc([N+](=O)[O-])c1 (configuration not stated),0,0,0,0,-
COc1ccc(/C=C2\SC(N3CCCCC3)=NC2=O)cc1,0,5.9,0,0,4.7
COCCCNc1nc2nonc2nc1N1CCN2CCCC2C1 (configuration not stated),0,4.8,0,0,0
Cc1ccc(S(=O)(=O)/N=C/c2ccc(N(C)C)cc2)cc1,0,6.7,0,0,0
SMILES,rCAG binder,MsrA inhibitor,bovine MsrA act,HGIII-sPLA2 inh,MsrA conf
Cc1ccc(C(=O)N/N=C\c2ccc[nH]2)cn1,0,6.6,0,0,0
c1ccc2c(c1)CCCN2c1nc2ccccc2n2cnnc12,0,12,0,0,12
COc1ccc(CCNc2nc(-c3ccccn3)cs2)cc1OC,0,0,0,0,-
Cc1cc(C)nc(Nc2ccc(N3CCOCC3)cc2)n1,0,0,0,0,-
O=C(O)c1cccc(Cn2c(Cl)c(/C=N/NC(=O)c3ccccc3O)sc2=O)c1,0,5.0,0,0,0
Oc1ccc(/C=N/Nc2nccnc2Cl)c(O)c1,0,5.1,0,0,0
CC(=O)C1=C(C)NC(C)=C(C(C)=O)C1c1ccccc1,0,0,0,0,-
Cc1c(N=C/C=C2\N(C)c3ccccc3C2(C)C)c(=O)n(-c2ccccc2)n1C,0,6.1,0,0,4.9
N#CC(C#N)=C1NC(N)=C(C#N)C(c2ccccc2)=C1C#N,0,7.2,0,0,6.7
S=c1[nH]nc2ccccn12,0,0,0,0,-

# Screening results: PubChem, The Scripps Research Institute Molecular Screening Center
